Laboratory results reported in PubChem BioAssay (NCATS).
Results filed as inconclusive are left out. Activity calls are given as the source filed them. Calls follow the shape of the dose curve; as a rule, active = well fitted curve in the direction sought with a large enough effect; inconclusive = small, poorly fitted or top-dose-only effect, or another doubt; inactive = no such curve, though single readings can be large; an effect the other way counts as inactive or inconclusive.

Columns and labels:
[1] = HPAF-II 18hr Apoptosis Induction qHTS against the NCATS CANVASS Library (AID 1347360)
Method in brief: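 Seed HPAF-II cells at 500/well in DMEM + 10% FBS, pin-transfer compounds, incubate 18 hours at 37 degrees C/5% CO2, add Caspase-Glo 3/7 reagent, wait 15 min, read luminescence.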

[2] = HEK293 12hr Apoptosis Induction qHTS against the NCATS CANVASS Library (AID 1347361)
Method in brief: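 Cells are seeded, dosed with an 11-point compound series and incubated 12 hours. Caspase-3/7 activity is detected by luminescent DEVD-substrate reagent after 15 minutes at room temperature.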

[3] = target: Luciferin 4-monooxygenase (Photinus pyralis) (UniProt P08659); assay: Firefly luciferase counterscreen qHTS: Assay Interference Panel against the NCATS CANVASS Library (AID 1347363); also: series mostly up to about 57 µM
Luciferin 4-monooxygenase (Photinus pyralis), sequence (P08659 whole entry, looked up): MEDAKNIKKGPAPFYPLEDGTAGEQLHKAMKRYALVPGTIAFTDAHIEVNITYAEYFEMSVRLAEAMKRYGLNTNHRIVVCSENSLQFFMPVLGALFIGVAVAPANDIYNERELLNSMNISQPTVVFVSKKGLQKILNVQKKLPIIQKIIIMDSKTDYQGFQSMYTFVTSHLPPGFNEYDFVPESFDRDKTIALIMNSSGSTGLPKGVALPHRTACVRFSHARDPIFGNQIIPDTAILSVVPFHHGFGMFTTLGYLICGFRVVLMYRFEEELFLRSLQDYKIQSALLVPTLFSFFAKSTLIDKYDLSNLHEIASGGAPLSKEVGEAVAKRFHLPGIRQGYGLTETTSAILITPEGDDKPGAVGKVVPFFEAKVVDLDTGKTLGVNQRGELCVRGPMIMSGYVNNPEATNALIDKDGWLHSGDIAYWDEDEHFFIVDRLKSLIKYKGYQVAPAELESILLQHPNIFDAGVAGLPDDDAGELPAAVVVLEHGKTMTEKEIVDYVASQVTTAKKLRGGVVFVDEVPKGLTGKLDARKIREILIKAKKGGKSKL
Method in brief: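 Purified P. pyralis luciferase was added to compounds (11-point series) preincubated 15 min at room temperature with substrate containing 0.013 mM D-luciferin and 0.013 mM ATP; luminescence was read after 5 min.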

[4] = KB-8-5-11 Cancer Cell Toxicity qHTS against the NCATS CANVASS Library (AID 1347364); also: nearly all actives have a fitted effect of over 75% in size
Method in brief: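 Terse: KB-8-5-11, 500 cells/well, 72 hr, 37C/5% CO2, 11-pt titration, CellTiter-Glo readout; confirmatory runs ± 1uM tariquidar in medium.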

[5] = SDT Cancer Cell Toxicity qHTS against the NCATS CANVASS Library (AID 1347365);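 also: SDT canine glioma cells 500 per well in 1536 well plates; series mostly up to about 46 µM; nearly all actives have a fitted effect of over 60% in size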
Method in brief: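 Cytotoxicity is measured from cellular ATP: compounds in an 11-point concentration series are pinned onto SDT cells, incubated 72 hr at 37C, then CellTiterGlo is added and luminescence read.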

[6] = KB-3-1 Cancer Cell Toxicity qHTS against the NCATS CANVASS Library (AID 1347366); also: series mostly up to about 46 µM; nearly all actives have a fitted effect of over 75% in size
Method in brief: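 Luminescence from CellTiter-Glo (10 min, room temperature) measured KB-3-1 viability after 72 hr compound exposure at 37C. Cells were seeded at 500/well and tested in an 11-point series.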

[7] = qHTS for ATAD5 Agonist screened against the NCATS CANVASS Library (AID 1347367);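 also: luciferase reporter driven by ATAD5 which rises upon DNA damage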
Method in brief: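 HEK293T-ATAD5 luc reporter; 2000 cells/well; 5hr settle; cpd 11-pt qHTS; 16hr 37C 5% CO2 dark; viability by CellTiter-Fluor (AFC fluorescence); then luciferase luminescence, 30min RT.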

[8] = G06 Cancer Cell Toxicity qHTS against the NCATS CANVASS Library (AID 1347368); also: series mostly up to about 46 µM; nearly all actives have a fitted effect of over 60% in size
Method in brief: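 Cells were plated at 500 per well, then compounds were added over an 11-point range. After 72 hr at 37C, CellTiterGlo was added and luminescence measured as ATP content.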

[9] = MCF7 Cancer Cell Toxicity qHTS against the NCATS CANVASS Library (AID 1347369)
Method in brief: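 Cells seeded at 500/well, then compound pinned. Plates incubated 72 hr at 37C, 5% CO2. CellTiterGlo added; luminescence read.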

[10] = qHTS for ATAD5 Antagonist screened against the NCATS CANVASS Library (AID 1347370);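 also: HEK293T cells carrying an ATAD5 luciferase reporter co-treated with 10 µM 5-fluorouridine; series mostly up to about 46 µM; nearly all actives have a fitted effect of over 65% in size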
Method in brief: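 Compounds (11-point) co-dosed with 10 µM 5-FUrd for 16 h at 37 °C onto HEK293T-ATAD5 luciferase reporter cells. Viability measured by CellTiter-Fluor fluorescence, then ATAD5 reporter signal by luminescence.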

[11] = J3T Cancer Cell Toxicity qHTS against the NCATS CANVASS Library (AID 1347371);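 also: J3T is a canine glioma cancer cell line seeded at 500 cells per well; series mostly up to about 46 µM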
Method in brief: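 Luminescence from CellTiterGlo, reporting cellular ATP, serves as the viability measure after 72 hr compound treatment of J3T canine glioma cells seeded at 500 cells/well.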

[12] = target: Nuclear receptor subfamily 1 group I member 3 (Homo sapiens) (UniProt Q14994); assay: qHTS for Constitutive Androstane Receptor (CAR) Antagonist screened against the NCATS CANVASS Library (AID 1347372);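 also: cells stimulated with 50 nM CITCO agonist so inhibition reflects antagonism; luciferase from CYP2B6 promoter reporter driven by hCAR in HepG2 cells; series mostly up to about 46 µM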
Nuclear receptor subfamily 1 group I member 3 (Homo sapiens), sequence (Q14994 whole entry, looked up): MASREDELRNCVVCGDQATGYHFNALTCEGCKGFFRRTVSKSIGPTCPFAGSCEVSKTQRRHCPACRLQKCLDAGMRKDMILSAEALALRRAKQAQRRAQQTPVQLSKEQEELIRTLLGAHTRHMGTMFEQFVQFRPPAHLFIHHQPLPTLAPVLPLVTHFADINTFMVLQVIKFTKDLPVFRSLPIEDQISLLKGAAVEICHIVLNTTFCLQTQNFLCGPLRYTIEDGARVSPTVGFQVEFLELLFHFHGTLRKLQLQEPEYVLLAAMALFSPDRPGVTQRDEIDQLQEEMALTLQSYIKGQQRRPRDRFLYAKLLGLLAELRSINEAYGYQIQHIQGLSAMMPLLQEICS
Method in brief: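 Cells were seeded and left 4hr to attach, then received compound at 11 concentrations and 50 nM CITCO. Following 24hr incubation, fluorescence viability and luciferase luminescence were read sequentially.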

[13] = target: Nuclear receptor subfamily 1 group I member 3 (Homo sapiens) (UniProt Q14994); assay: qHTS for Constitutive Androstane Receptor (CAR) Agonist screened against the NCATS CANVASS Library (AID 1347373);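 also: every well also contained 1.5 µM PK11195 alongside the test compound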
Method in brief: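 Cells were plated and allowed to attach for 4hr, then dosed with compound in an 11-point series alongside 1.5uM PK11195. After 24hr at 37C, viability was measured fluorometrically and CAR-driven CYP2B6 reporter luminescence was recorded.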

[14] = qHTS for Hypoxia signaling pathway (HIF-1) antagonists against the NCATS CANVASS Library (AID 1347374);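 also: HRE-bla ME-180 cells stimulated with cobalt chloride to stabilize HIF-1alpha; series mostly up to about 38 µM; nearly all actives have a fitted effect of over 60% in size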
Method in brief: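 Antagonism scored as loss of CoCl2-driven (60 uM stock added) HRE beta-lactamase signal, read by CCF4 FRET at 460/530 nm. Compounds were tested in an 11-point series on ME-180 reporter cells for 17 hrs at 37C, with parallel CellTiter-Glo cytotoxicity.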

[15] = qHTS for H2AX Agonists against the NCATS CANVASS Library (AID 1347378);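 also: phospho-H2AX S139 level in CHO-K1 lysates by TR-FRET emission ratio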
Method in brief: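 CHO-K1, 1000 cells/well, o/n 37C; cpd several conc, 3 hr 37C, 0.76% DMSO; lyse 30 min RT; cryptate anti-pH2AX(S139) + d2 anti-H2AX, 24 hr RT; HTRF 665/620.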

[16] = qHTS for Inflammasome Signaling Inhibitors: IL-1-beta AlphaLISA screen against the NCATS CANVASS Library (AID 1347379);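 also: human THP-1 cells primed with LPS then triggered with ATP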
Method in brief: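 Secreted IL-1B from human THP-1 cells quantified by AlphaLISA 16 hr after compound addition (final up to 57.5 uM). A 1 hr compound pretreatment preceded inflammasome activation with 250 ng/mL LPS plus 1.25 mM ATP (final).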

[17] = Inflammasome Signaling qHTS Counterscreen: IL-1-beta AlphaLISA counterscreen against the NCATS CANVASS Library (AID 1347381);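 also: cell-free check with purified IL-1β in medium and no THP-1 cells; series mostly up to about 57 µM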
Method in brief: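 Purified IL-1-beta (4 pg/well) + compound, 11-pt conc. series; acceptor beads 6 ug/mL + biotin-Ab 0.6 nM final, 1 h RT; SA-donor 24 ug/ml final, 30 min dark RT; read ex 680/em 615.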

[18] = Cytotoxicity qHTS for assessment of Hepg2 cells membrane integrity screened against the NCATS CANVASS Library (AID 1347387)
Method in brief: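 Cells were seeded at 2000 per well and left overnight to attach. Compounds were pin-transferred to give 0.59 nM - 46 uM in an 11-point series and incubated 5 hr at 37C. CytoTox-ONE reagent was added and, after 10 min at room temperature, fluorescence (ex 560, em 590 nm) was read.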

[19] = qHTS for Activators of p53 Stress Response Pathway screened against the NCATS CANVASS Library (AID 1347388)
Method in brief: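 p53RE-bla HCT-116 cells (4000/well) were plated 5 h at 37C, exposed to compounds for 16 h at 37C over an 11-point concentration series, then loaded with CCF4 for 2 h at room temperature; 460/530 nm emission ratio read.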

[20] = qHTS assay for small molecule disruptors of mitochondrial membrane potential screened against the NCATS CANVASS Library (AID 1347389); also: series mostly up to about 46 µM; nearly all actives have a fitted effect of over 60% in size
Method in brief: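 Mitochondrial depolarization in HepG2 cells is scored as a falling aggregate-to-monomer fluorescence ratio after 1 hr compound exposure and 30 min staining with Mito-MPS dye at 37C, each compound tested as an 11-point titration.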

[21] = qHTS for activators of Nrf2/ARE signaling pathway screened against the NCATS CANVASS Library (AID 1347391); also: nearly all actives have a fitted effect of over 60% in size
Method in brief: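 Beta-lactamase reporter signal, read as 460 and 530 nm emission under 405 nm excitation after 2 h CCF4 loading, reflected ARE activation in HepG2 cells treated 16 h with an 11-point series.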

[22] = qHTS for activators of dead-cell proteases activity screened against the NCATS CANVASS Library (AID 1347392);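 also: luminescence from protease leaking out of membrane-damaged cells cleaving impermeant substrate; rising signal means more cytotoxicity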
Method in brief: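 Cytotoxicity in HepG2 cells was assessed by released protease cleaving AAF-aminoluciferin, with luminescence as signal. Exposure lasted 5 h at 37C across an 11-point series.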

[23] = Vero-766 cells viability qHTS against the NCATS CANVASS Library: Counterscreen for Zika virus inhibition assay (AID 1347394)
Method in brief: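 Vero 766, no virus; 1000 cells/well; o/n attach; cpd 11-pt; 72 h, 37C, 5% CO2; CTG luminescence; cell-free media wells = 100% inhibition.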

[24] = qHTS for inhibitors of Wild type Zika virus screened against the NCATS CANVASS Library (AID 1347396);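 also: ATP luminescence of surviving cells so rescue from viral cell killing; series mostly up to about 46 µM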
Method in brief: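 Vero 766 cells, 1000/well, o/n attach; cpds pin-transferred (11-pt qHTS); WT Zika added; 72 h, 37C, 5% CO2; CellTiter Glo lumi. Uninfected + vehicle = 100% inhibition.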

Measured: Potency

O=C(OC1Cc2c(O)cc(O)cc2OC1c1cc(O)c(O)c(O)c1)c1cc(O)c(O)c(O)c1 (centres undefined)
inactive: all assays above
